Assay outcomes from PubChem BioAssay.
Mtb hypoxia inh: PubChem AID 1159583. M. tuberculosis hypoxia-regulated fluorescent reporter, fluorescence. 300,000 compounds, 0.1% hits. fluorescence inhibition, % (test concentration not listed); in the data active means fluorescence inhibition mostly above about 23%, no sharp cut-off; inactive means mostly below about 17%
GDH-TPI counter-1: GDH-TPI coupling enzyme inhibitors, primary screen, artefact control for M. tuberculosis FBA inhibitor project, biochemical, absorbance, full deck. GDH-TPI coupled enzyme counterscreen, NADH absorbance. inhibition, % at 4.8 µM. 360,000 compounds, 1.2% hits. AID 588335, 2011; in the data active means inhibition above about 30%;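 further: 0% = DMSO wells and 100% = wells lacking the enzyme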
FBA Mtb inh: Mtb FBA enzyme inhibitors, primary screen, biochemical, fluorescence, strain H37Rv; Fructose-bisphosphate aldolase (Mycobacterium tuberculosis (strain ATCC 25618 / H37Rv)), …; purified M. tuberculosis FBA, fluorescence read-out; inhibition, % at 1 µM; 360,000 compounds, 2.3% hits; AID 588726, 2011;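 further: 0% = vehicle and 100% = reference inhibitor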
Target sequence (P9WQA3 whole entry, looked up): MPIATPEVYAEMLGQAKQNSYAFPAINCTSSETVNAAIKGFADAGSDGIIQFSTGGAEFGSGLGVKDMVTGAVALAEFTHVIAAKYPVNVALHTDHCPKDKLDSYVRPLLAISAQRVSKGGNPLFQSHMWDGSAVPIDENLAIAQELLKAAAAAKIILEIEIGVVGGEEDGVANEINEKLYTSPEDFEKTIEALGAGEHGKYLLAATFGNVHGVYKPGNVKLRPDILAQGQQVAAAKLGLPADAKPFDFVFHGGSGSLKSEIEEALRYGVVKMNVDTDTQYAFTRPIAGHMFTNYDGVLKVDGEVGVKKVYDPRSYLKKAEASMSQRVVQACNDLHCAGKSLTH
FadD28 binding: inhibitors of FadD28 bisubstrate probe binding, primary screen, biochemical, fluorescence polarization, single point | inhibition, % at 12.5 µM | 360,000 compounds, 0.22% hits | AID 588549, 2011; in the data active means inhibition above about 8.5%, passing the limit was not always enough
BioA inh: M. tuberculosis BioA enzyme inhibitors, primary screen, biochemical, plate reader, single point, HTS. 7,8-diaminopelargonic acid synthase BioA (Mycobacterium tuberculosis). purified M. tuberculosis BioA enzyme. inhibition, % at 9.99 µM. 360,000 compounds, 0.096% hits. AID 602481, 2012; in the data active means inhibition above about 40%
Mtb FBA inh conf: M. tuberculosis aldolase blockers, biochemical, fluorescence, strain H37Rv, confirmation; shares compounds with FBA Mtb inh; purified M. tuberculosis FBA, fluorescence read-out; inhibition, % at 1 µM; 5,600 compounds, 78% hits; AID 651616, 2012;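 further: 0% = vehicle wells and 100% = reference inhibitor wells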
GDH-TPI counter-2: GDH-TPI coupling enzyme inhibitors, artefact control for M. tuberculosis FBA inhibitor project, biochemical, fluorescence, high throughput; GDH-TPI coupled enzyme counterscreen; 5,600 compounds, 81% hits; AID 652141, 2013; shares compounds with FBA Mtb inh; inhibition, % at 1 µM; in the data active means inhibition above about 10%
Active calls of the source: *; ? = inconclusive; nt = no result given; + = active, no number. Rows were chosen to be rich in hits. Some 2.9% of all compounds tested hit in one or more screens of this group. Unless noted, no stated cut-off is given here; in the data, active means inhibition above about 27%; inactive means the rest.

SMILES | Mtb hypoxia inh | GDH-TPI counter-1 | FBA Mtb inh | FadD28 binding | BioA inh | Mtb FBA inh conf | GDH-TPI counter-2
CCC(=O)Nc1c(S(=O)(=O)c2ccc(C)cc2)c2nc3ccccc3nc2n1C(C)c1ccccc1 (stereo not drawn) | -5 | 5 | 58* | -3 | nt | 50* | 30*
CN(Cc1ccc(F)cc1)C(=O)CNC(=O)c1cccs1 | 9 | 4 | 64* | -2 | 1 | 1 | -5
COc1ccc(NN=Cc2c(C(=O)O)ccc3ccccc23)cc1 | 4 | nt | nt | nt | nt | nt | nt
CCN(CC)CCN1C(=O)c2ccccc2NC1c1ccc(Br)cc1 (stereo not drawn) | -2 | 10 | 84* | -1 | nt | 121* | 101*
CCC(=O)N1[C@H](CO)[C@H]2c3ccccc3N(S(=O)(=O)c3ccccc3C)C[C@H]21 | nt | nt | nt | nt | -3 | nt | nt
COc1ccc2cc(C(=O)C3CCCN(C(=O)/C=C/c4ccccn4)C3)ccc2c1 (stereo not drawn) | -6 | 11 | 57* | -3 | 3 | 55* | 48*
COc1ccc(-c2c(-c3ccc(OC)nc3)c3ccccc3n2C)cc1 | 0 | 4 | 8 | -1 | -1 | nt | nt
COCCCn1c(=C(C#N)C(=O)N2CCOCC2)sc(=Cc2ccccc2OC(F)F)c1=O | 14 | nt | nt | nt | nt | nt | nt
O=C(CCC(=O)N(CC(=O)NC1CCCCC1)Cc1ccccc1)Nc1ccccn1 | 6 | -8 | -3 | -2 | nt | nt | nt
CC(=NNC(=O)C1CC1)c1cccs1 | -4 | nt | nt | nt | nt | nt | nt
COc1ccccc1-c1cc(-c2ccc(O)cc2)nc(N)c1C#N | -1 | 23 | 66* | -3 | nt | 140* | 109*
COc1cccc(-c2nn(C)c3sc(C(=O)NCc4ccccn4)cc23)c1 | nt | 20 | 80* | -2 | -1 | 0 | -2
O=C(Nc1ccccc1)[C@H]1[C@H](CO)[C@H]2Cn3c(cccc3=O)[C@@H]1N2C(=O)c1ccccc1 | nt | nt | nt | nt | 0 | nt | nt
Cc1nc2ccccc2c2nc(NC(=O)C(F)(F)F)nn12 | 10 | -22 | 2 | -2 | nt | nt | nt
CCOC(=O)c1[nH]c2ccc(OC)cc2c1NC(=O)CCN1CCSCC1 | -3 | 5 | 71* | -3 | nt | 51* | 43*
O=C(CN1CCN(S(=O)(=O)c2ccc(Br)cc2)CC1)NN=Cc1ccc(Cl)c([N+](=O)[O-])c1 | 5 | nt | nt | nt | nt | nt | nt
c1ccc(-c2nc(NCC3CC3)nc3ccsc23)cc1 | nt | 1 | 42* | -4 | 1 | 138* | 97*
COc1cc(C=CC(=O)N2CCC=CC2=O)cc(OC)c1OC | 10 | nt | nt | nt | nt | nt | nt
C[C@H](CO)N1C[C@H](C)[C@@H](CN(C)S(C)(=O)=O)Oc2c(NC(=O)Nc3ccc(F)cc3)cccc2C1=O | nt | nt | nt | nt | 0 | nt | nt
COC(=O)c1cc(OC)nc2c1c(=O)n(C)c(=O)n2C | 7 | 7 | 110* | -1 | nt | nt | +
Brc1c(CSc2nc3ccccc3s2)nc2ncccn12 | -18 | -3 | 28* | -5 | nt | 108* | 82*
CCn1c(=O)c(-c2ccccc2)c(O)c2ccccc21 | -6 | -5 | 19 | 2 | -1 | nt | nt
CC1(C)Cc2nc3oc4c(NCc5ccccc5)ncnc4c3cc2CO1 | 6 | -5 | 60* | ? | 0 | 47* | 44*
CCC(=O)Nc1ccc2c(c1)C(=O)N(C)C[C@@H](OC)[C@@H](C)CN(CCC(F)(F)F)[C@@H](C)CO2 | nt | nt | nt | nt | -1 | nt | nt
C[C@@H]1CN([C@@H](C)CO)C(=O)CCCn2nncc2CO[C@@H]1CN(C)Cc1ccccc1C(F)(F)F | nt | nt | nt | nt | 1 | nt | nt
